Measurements: publication PMC4336329 (PLoS ONE, 2015)
Among all 310,000 compounds or so, about 14,000 (4.5%) showed an effect of 50% or more. Effects have a minus sign here. The entries come from a sample that favours strong results as a whole.

These molecules were tested against human ether-à-go-go-related gene (hERG) potassium channel (human, UniProt Q12809) (assay: primary screen, population patch clamp on CHO cells stably expressing hERG; higher = less effect of the substance).
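Also: peak tail current of the secondary pulse compared with the same well before compound.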

Sequence of human ether-à-go-go-related gene (hERG) potassium channel (Q12809 whole entry, looked up): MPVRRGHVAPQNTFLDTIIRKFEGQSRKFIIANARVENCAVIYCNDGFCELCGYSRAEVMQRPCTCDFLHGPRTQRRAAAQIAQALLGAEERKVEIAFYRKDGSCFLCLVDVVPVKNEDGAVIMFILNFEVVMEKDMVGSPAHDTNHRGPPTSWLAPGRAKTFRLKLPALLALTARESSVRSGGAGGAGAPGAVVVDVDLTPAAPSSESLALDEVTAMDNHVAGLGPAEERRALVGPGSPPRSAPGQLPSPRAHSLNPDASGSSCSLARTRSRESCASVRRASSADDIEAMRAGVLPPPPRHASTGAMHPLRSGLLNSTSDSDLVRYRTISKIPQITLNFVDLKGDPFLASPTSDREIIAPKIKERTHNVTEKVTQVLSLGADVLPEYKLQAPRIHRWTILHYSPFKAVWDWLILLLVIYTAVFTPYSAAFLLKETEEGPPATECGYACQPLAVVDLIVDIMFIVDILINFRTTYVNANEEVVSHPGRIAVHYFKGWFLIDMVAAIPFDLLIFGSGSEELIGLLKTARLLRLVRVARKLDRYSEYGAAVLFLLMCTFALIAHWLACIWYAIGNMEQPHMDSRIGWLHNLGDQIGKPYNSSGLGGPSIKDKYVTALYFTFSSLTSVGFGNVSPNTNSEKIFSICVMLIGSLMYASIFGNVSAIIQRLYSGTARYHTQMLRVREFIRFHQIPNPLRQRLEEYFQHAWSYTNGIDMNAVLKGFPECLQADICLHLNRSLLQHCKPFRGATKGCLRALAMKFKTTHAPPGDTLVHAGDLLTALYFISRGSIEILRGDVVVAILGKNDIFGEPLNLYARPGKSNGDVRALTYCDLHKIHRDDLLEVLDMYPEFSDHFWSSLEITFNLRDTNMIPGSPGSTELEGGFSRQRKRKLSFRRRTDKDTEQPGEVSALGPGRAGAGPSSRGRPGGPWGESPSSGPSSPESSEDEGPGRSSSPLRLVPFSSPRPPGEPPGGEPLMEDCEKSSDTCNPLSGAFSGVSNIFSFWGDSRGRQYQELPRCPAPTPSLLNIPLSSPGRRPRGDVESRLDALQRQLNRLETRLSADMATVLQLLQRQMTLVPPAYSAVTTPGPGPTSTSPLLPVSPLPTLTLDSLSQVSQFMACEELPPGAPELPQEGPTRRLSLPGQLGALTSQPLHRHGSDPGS

| SMILES | hERG current change (%, negative = inhibition) at 10uM |
| --- | --- |
| Cc1cc(N2CCCC2)ccc1C=C(C#N)C#N | -13.2% |
| Cl.OC(COc1cccc2ccccc12)CN1CCN(c2ccccn2)CC1 (centres unmarked) | -49.2% |
| CCOc1cccc2sc(N3CCN(C(=O)c4ccc5ncsc5c4)CC3)nc12 | 2.18% |
| CC(=O)Nc1ccc(S(=O)(=O)N2CCC(c3nc4ccccc4[nH]3)CC2)cc1 | -18.4% |
| Cc1cccc(OC(C)C(=O)Nc2ccccc2C(=O)N2CCCCC2)c1 (centres unmarked) | -0.472% |
| O=[N+]([O-])c1ccc(-c2nc(=S)c3c(o2)CCCC3)cc1 | -6.53% |
| CCOC(=O)C1(CCCc2ccccc2)CCN(C(=O)Cn2nc(C)nc2C)CC1 | -24.6% |
| Cc1cc(C(F)F)nn1CC(=O)NC1CCCC1 | 1.56% |
| COc1cc(N(Cc2ccccc2)Cc2ccccc2)c2ncn(C(C)C)c2c1 | 6.37% |
| CCN(CCCNC(=O)C1CCN(S(=O)(=O)CC)CC1)c1ccccc1 | -21.7% |
| Cc1ccc(CCC(=O)Nc2ncc(Cc3cccc(Cl)c3Cl)s2)o1 | 51.7% |
| COCCCNC(=S)Nc1cccc(S(=O)(=O)NC2=NCCC2)c1 | 36.7% |
| CN(C)c1ccc(C(=O)/C=C/c2ccccc2)cc1 | 8.65% |
| CCN(CC)S(=O)(=O)c1cc(C(=O)Nc2cc(C)[nH]n2)ccc1Cl | -10.3% |
| COc1cc2c(cc1NC(=O)C(C)OC(=O)C1CC(=O)N(Cc3ccco3)C1)oc1ccccc12 (centres unmarked) | -1.77% |
| COc1ccc2oc(C(=O)OCC(=O)NC3CC3)c(C)c2c1 | 11% |
| CCCCC1C(C#N)=C(C)NC2=C1C(=O)CC(C)(C)C2 (centres unmarked) | -9.68% |
| Cc1cccc2sc(N(CCCN(C)C)C(=O)c3ccco3)nc12.Cl | -74.9% |
| CCC1CCCCN1CCCNC(=O)c1ccc(/C=C2/Sc3ccccc3NC2=O)cc1 (centres unmarked) | -76.9% |
| O=C(CN1CCCC1)Nc1c2c(nc3ccccc13)N(Cc1ccccc1)CC2.O=C(O)C(=O)O | 6.05% |
| Cc1cccc(-c2nnc(NC(=O)c3cccs3)s2)c1 | -21.7% |
| O=c1c2ccccc2[nH]c(=S)n1CCCN1CCN(c2ccccc2F)CC1 | -2.57% |

| SMILES | hERG current change (%, negative = inhibition) at 10uM |
| --- | --- |
| CN(C)CCCn1c(N)c(S(=O)(=O)c2ccccc2)c2nc3ccccc3nc21 | -51.1% |
| CC(C)(C)n1nnnc1CN(Cc1cccnc1)Cc1ccccc1Cl | -33% |
| CCOC(=O)C1(CCOC)CCN(Cc2ccc(COC)o2)CC1 | 32.9% |
| CCOC(=O)c1cnc2ccccc2c1NCc1ccco1 | -56.9% |
| O=C(Nc1ccc(Br)c(C(F)(F)F)c1)c1ccc(C(F)(F)F)cc1 | 11.8% |
| O=C(NCc1ccccc1)c1ccc(N2CCC3(CC2)CC(c2ccccc2)=NO3)c([N+](=O)[O-])c1 | 5.28% |
| Cc1cccc(-c2nc(CNC(=O)c3ccco3)cs2)c1 | -57.9% |
| O=C(c1cc2ccccc2o1)N1CCCCCC1 | -5.92% |
| O=C(CSc1nc(=O)n(CCCN2CCOCC2)c2c1CCCC2)Nc1ccc(Cl)cc1 | -77.7% |
| Cn1nnc2ccccc2c1=O | 12.5% |
| Clc1ccc(-n2nnnc2-c2cnc3ccccc3c2-c2ccccc2)cc1 | 1.26% |
| CCCOc1ccc(CSC(=N)N)cc1C(=O)OC.Cl | -0.181% |
| Oc1ccccc1-c1nc(NCCN2CCOCC2)c2ccccc2n1 | -26.2% |
| O=C(NC(NC1CCS(=O)(=O)C1)C(=O)c1cccs1)c1ccccc1 (centres unmarked) | -1.01% |
| CCN1C(N(C)C)=NC[C@@H]1Cc1ccccc1 | -1.57% |
| COc1ccccc1C(CNC(=O)c1cccc(NS(=O)(=O)c2ccc(C)c(F)c2)c1)N(C)C (centres unmarked) | -42.5% |
| O=C(CN1CCN(S(=O)(=O)c2ccc(Br)cc2)CC1)N/N=C/c1ccccc1C(=O)O | 14.2% |
| COc1ccc(/C=N/NC(=S)NCC2CCCO2)cc1 (centres unmarked) | 6.97% |
| O=S(=O)(Nc1ccc(F)cc1)N1CCCCCC1 | -15.6% |
| Cc1ccccc1C(=O)NC1CCN(CC(=O)Nc2ccc3c(c2)OCO3)CC1 | -47.3% |
| Cc1cccc(NC(=O)Cn2cccc2)c1 | -5.5% |
| NC(=O)c1cc([N+](=O)[O-])ccc1N1CCCCC1 | -17.2% |

| SMILES | hERG current change (%, negative = inhibition) at 10uM |
| --- | --- |
| COc1cccc(OCCOc2ccc(/C=C3/SC(=S)NC3=O)cc2)c1 | 23% |
| O=C(CSc1nc2[nH]ncc2c(=O)[nH]1)NCCc1ccccc1 | 26.9% |
| O=C(NC1CCCN(Cc2ccc(Cl)cc2)C1)c1cnc2ccccn2c1=O (centres unmarked) | -21.8% |
| CCC(C)/C(C)=N/NC(=O)CSc1nc2ccccc2[nH]1 (centres unmarked) | 2.26% |
| Cl.NC(CO)C12CC3CC(CC(C3)C1)C2 (centres unmarked) | 9.97% |
| CCOC(=O)c1sc(NC(=O)c2ccc(S(=O)(=O)N3CCCCC3)cc2)nc1-c1ccccc1 | 18.1% |
| CC1(C)CC(=O)C=C(c2cccc3c2oc2ccccc23)C1 | -2.67% |
| Cc1cc(C)cc(N2C(=O)CC(N3CCOCC3)C2=O)c1 (centres unmarked) | 14.9% |
| COc1ccc(Cl)cc1C(=O)NCC(c1ccco1)N(C)C (centres unmarked) | -4.19% |
| CCCCN(CC)CCNC(=O)c1cc2c(-c3ccc(Cl)cc3)nn(C)c2s1 | -74.8% |
| CC(C)CNC(=O)C1Nc2ccccc2C2C=CCC12 (centres unmarked) | -6.43% |
| CCC/C(=N\NC(=O)c1ccc(CSc2nncn2C)cc1)c1ccccc1 | -8.28% |
| O=C(Nc1ccc(N2CCOCC2)c(Cl)c1)c1cc2ccccc2o1 | -36.1% |
| O=C(/C=C/c1ccccc1Cl)N1CCCN(C(=O)/C=C/c2ccccc2Cl)CC1 | -26.1% |
| Cc1nc2ccccn2c1C(=O)N/N=C/c1ccccc1[N+](=O)[O-] | 2.26% |
| Cc1ncc(CN2CCN(C3CCCC3)C(CCO)C2)s1 (centres unmarked) | 27.6% |
| CCn1cnc2cc(NCc3ccccc3Cl)ccc21 | -52.1% |
| Brc1ccc(C2=CSC3=NCCN23)cc1 | -29.5% |
| COc1cccc(/C=C2\SC(=N)N(c3ccc(F)cc3)C2=O)c1 | 9.22% |
| Cn1c(=O)c2c(ncn2CC(=O)OCC(=O)NC2CCCc3ccccc32)n(C)c1=O (centres unmarked) | 2.36% |
| O=C(COc1ccc(S(=O)(=O)NC2CCCCC2)cc1)NCc1cccnc1 | 2.91% |
| COc1cc(CNCc2cccnc2)ccc1OCc1ccccc1.Cl | -21.8% |

| SMILES | hERG current change (%, negative = inhibition) at 10uM |
| --- | --- |
| COc1cccc(-c2csc(N3CCN(Cc4ccccc4)CC3)n2)c1 | 0.166% |
| CCN1CCN(C(=O)c2ccc(COc3ccc(Cl)cc3)o2)CC1 | -52.5% |
| Cl.NCCSC1CC(=O)N(Cc2ccc(F)cc2)C1=O (centres unmarked) | -20.4% |
| Clc1ncccc1-c1nnn(-c2ccccc2)n1 | 15.1% |
| CN(CCCC(=O)Nc1ccccc1)S(=O)(=O)c1ccc(Cl)cc1 | -47.9% |
| O=C(CSc1ncc(C(=O)O)n1-c1ccc(F)cc1)NCc1ccc2c(c1)OCO2 | 35.8% |
| CC(C)Cc1nnc(NC(=O)C2CC(=O)N(Cc3ccccc3)C2)s1 (centres unmarked) | 0.385% |
| CN1CCN(C(=O)C23CCC(C)(C(=O)C2Br)C3(C)C)CC1 (centres unmarked) | 1.95% |
| Cc1cc(C)cc(C(=O)N(CCc2ccccc2)C2CC3CCC(C2)N3C)c1.Cl (centres unmarked) | -56.5% |
| COc1ccc(Nc2ncnc3ccccc23)c(OC)c1.Cl | -10.2% |
| S=c1[nH]nc(-c2ccccc2)n1/N=C/c1cccc(Br)c1 | 21.4% |
| COc1ccc(NC(=O)CSc2nc3ccccc3c(=O)n2CCC(=O)N2CCCCC2)cc1 | -69.2% |
| COc1cc(C(=O)NC2Cc3ccccc3C2)ccc1OC1CCN(C(C)=O)CC1 | 4.22% |
| CCc1ccc(C(=O)COC(=O)C2CCN(c3ccc(C(F)(F)F)cn3)CC2)cc1 | -18% |
| COC(=O)/C(=C/c1c[nH]c2ccccc12)NC(C)=O | 6.31% |
| COc1ccccc1NC(=O)CSc1nc2sc(C)c(C)c2c(=O)n1C | 6.42% |
| CC(=O)c1cc(CN2CCC(n3nccc3NC(=O)c3ccccc3C)CC2)cs1 | -57.8% |
| O=C(C1CCN(c2nc3ccc(Br)cc3s2)CC1)N1CCC2(CC1)OCCO2 | -62.3% |
| CN(CC(=O)Nc1ccccc1C(=O)N1CCCC1)S(=O)(=O)c1ccc(Cl)cc1 | -22.8% |
| O=C(CSCC(=O)NCc1ccco1)NCc1ccco1 | -66% |
